DT40 TDP1 no CPT: qHTS for Inhibitors of human tyrosyl-DNA phosphodiesterase 1 (TDP1): qHTS in cells in absence of CPT; DT40 Tdp1-/- hTDP1 cells, no CPT, ATP luminescence, 48 h; hit rate 15% among 420,000; Potency, µM (highest dose often 46.2 µM), for inactives: top-dose activity change, negative = growth inhibition, usual class: inhibitors; also: potency is read from the fitted curve at half-maximal effect; nearly all actives have a fitted effect of over 55% in size
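A cellular qHTS used chicken DT40 cells lacking endogenous Tdp1 but carrying stably transfected human TDP1. Compounds were applied without camptothecin, and cell growth kinetics were judged by ATP-dependent luminescence after ≥48 hr.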
VP16 counter: Gal4-VP16 reporter inhibition counter-screen. Drosophila S2 Gal4-VP16 UAS-luciferase, luminescence, 20 h. Potency, µM (doses to about 53.6 µM), inactives show at the highest dose activity, negative = inhibition, hits mostly inhibitors. hit rate 3.5% among 310,000;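 also: Gal4-VP16 expression switched on by copper sulfate through the metallothionein promoter; potency is read from the fitted curve at half-maximal effect; nearly all actives have a fitted effect of over 50% in size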
IL-1B inflam inh: inflammasome signaling inhibition, IL-1 beta readout; THP-1 LPS/ATP IL-1B secretion, AlphaLISA, 16 h; stronger effect = lower value; activity change, % at 57.5 µM; hit rate 4.7% among 360,000; in the data active = activity change below about -50%; inconclusive = mostly about -30% to -49%
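THP-1 cells pretreated 1 hr with compounds (up to 57.5 uM final), then stimulated with LPS (250 ng/mL final) plus ATP (1.25 mM final); secreted IL-1B measured by AlphaLISA after 16 hr, decreased signal indicating inhibition.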
RORg inh: inhibitors of mouse ROR gamma transcriptional activity; Potency, µM (doses to about 53.6 µM), for the others: at the top dose activity change, negative = inhibition, usual class: inhibitors; Drosophila S2 Gal4-RORgamma UAS-luciferase reporter, 20 h; hit rate 5.4% among 310,000; P51450; also: potency is read from the fitted curve at half-maximal effect; nearly all actives have a fitted effect of over 60% in size
Target sequence (P51450 whole entry, looked up, the tested form may be a part): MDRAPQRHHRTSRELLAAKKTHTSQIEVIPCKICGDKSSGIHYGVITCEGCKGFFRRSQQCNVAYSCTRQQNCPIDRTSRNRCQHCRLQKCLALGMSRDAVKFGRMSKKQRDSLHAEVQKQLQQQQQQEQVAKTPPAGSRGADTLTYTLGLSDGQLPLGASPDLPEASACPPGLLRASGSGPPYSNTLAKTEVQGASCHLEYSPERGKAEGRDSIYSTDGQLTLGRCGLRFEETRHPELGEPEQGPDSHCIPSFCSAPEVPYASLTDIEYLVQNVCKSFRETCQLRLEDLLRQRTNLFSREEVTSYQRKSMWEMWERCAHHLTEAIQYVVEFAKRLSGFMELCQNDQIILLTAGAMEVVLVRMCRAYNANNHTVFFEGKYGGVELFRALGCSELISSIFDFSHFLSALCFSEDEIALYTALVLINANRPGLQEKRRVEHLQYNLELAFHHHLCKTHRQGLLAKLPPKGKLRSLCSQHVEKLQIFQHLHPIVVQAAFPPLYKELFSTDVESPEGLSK
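Stable Schneider cell line, Gal4 DNA-binding domain fused to ROR gamma, UAS-luciferase. Cmpd 1 hr RT → CuSO4 700 uM final → 20 hr RT → luciferase reagent 10 min → luminescence.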
DT40 TDP1 CPT: DT40-hTDP1 cell growth loss with CPT | AID 686979 | hit rate 12% among 420,000 | chicken DT40 Tdp1-/-;hTDP1 cells + 20 nM CPT, ATP luminescence, 48 h | Potency, µM (doses to about 46.2 µM), inactives show top-dose activity change, negative = growth inhibition, most hits filed as inhibitors; also: potency is read from the fitted curve at half-maximal effect; nearly all actives have a fitted effect of over 55% in size
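Cell growth measured by CellTiter-Glo luminescence after a minimum 48 h, 37 C compound exposure with 20 nM CPT in Tdp1-knockout DT40 cells stably expressing hTDP1, seeded 400/well; qHTS titration format.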
ELG1 repair inh: blocks ELG1-dependent DNA repair in HEK293T cells. HEK293T ELG1-luciferase reporter, luminescence, 16 h; DNA damage induced by 5-fluorouridine. hit rate 2.3% among 330,000. Potency, µM (highest dose often 46.1 µM), inactives show top-dose activity change, negative = inhibition, actives largely listed as inhibitors; also: potency is read from the fitted curve at half-maximal effect; nearly all actives have a fitted effect of over 55% in size
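Luminescence from the luciferase reporter, measured 30 min after ONE-Glo reagent at room temperature, was the read-out. Beforehand, 2,000 cells per well were exposed for 16 hr at 37 °C to 5-fluorouridine together with compound or vehicle.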
* hit, by the source's call; ? = inconclusive; . = no result shown; ! = a repeat was not active; [ ] = remark or other dose. In the library only some 21% were active in any assay of this set; here they are far more common. Unless noted, calls follow the shape of the dose curve; as a rule, active = well fitted curve in the direction sought with a large enough effect; inconclusive = small, poorly fitted or top-dose-only effect, or another doubt; inactive = no such curve, though single readings can be large; an effect the other way counts as inactive or inconclusive. % is scaled to controls: 0 for no effect and ±100 for the full control effect.

SMILES	DT40 TDP1 no CPT	VP16 counter	IL-1B inflam inh	RORg inh	DT40 TDP1 CPT	ELG1 repair inh
CCOC(=O)c1cnn(-c2nc(C)nc3sc4c(c23)CCC4)c1N	.	6%	.	-2%[10 µM]	.	1%
O=C(CCC1CCCCC1)Nc1ccccc1-c1ccccc1	-18%	-8%	21	13%	-3%	11%
Cc1oc2c(c1C(=O)NCc1ccccc1F)C1=NCCN1C=N2	-11%	.	.	.	0%	.
CCOC(=O)CCN1C(=O)[C@H]2[C@H]3[C@H](O)[C@H](O)C/C(=N/NC(=O)OCc4ccc(OC)cc4)[C@H]3CC[C@@H]2C1=O	.	0%[10 µM]	.	12%[10 µM]	.	.
Cn1nc(C(=O)Nc2ccc(F)c(Cl)c2)c2c1-c1ccccc1S(=O)(=O)C2	-13%	.	.	.	-16%	.
COc1ccc(S(=O)(=O)N2CCCCCC2)cc1N(C)S(=O)(=O)c1ccc(C)cc1	13µM*	?	-3	?	?	?
COc1ccc(NC2=CC(c3ccccc3)N(c3ccc(OC)cc3)C2=O)cc1 (stereo unspecified)	8.2µM*	2%	-18	2%	?	?
Cc1ccc(SC(=O)c2c([N+](=O)[O-])c(C)nn2C)cc1	15µM*	3.5µM*	-65*	4µM*	18µM*	-1%
COc1ccc(CNC(=O)Cn2c(=O)ccc3cc(S(=O)(=O)N4CCCC4)ccc32)cc1	-24%	.	.	.	-11%	.
COc1cc2c(cc1OC)C(=NO)CCCC2	?	.	-1	.	1%	.
Cc1cc(NC(=O)CCC(=O)N(CCC(C)C)C(C(=O)NCC2CCCO2)c2ccccc2C)no1 (stereo unspecified)	?	4%	-57*	16%	-11%	-4%
CC(Sc1nc2ccccc2c(=O)n1CC1CCCO1)C(=O)N(C)c1ccccc1 (stereo unspecified)	5.8µM*	.	-3	.	21µM*	?
Cc1cc(C)cc(OC(C)C(=O)Nc2c(C(=O)c3ccccc3)oc3ccccc23)c1 (stereo unspecified)	2%	.	.	.	-1%	.
O=C(Cn1cc(SCc2ccc(Cl)cc2)c2ccccc21)N1CCOCC1	21µM*	-1%	0	?	?	?
CCNC(=O)C1(C)CCCN(C(=O)c2sccc2C)C1 (stereo unspecified)	2%	.	13	.	-6%	.
Cc1onc(-c2ccccc2Cl)c1C(=O)O/N=C(\N)c1cccc([N+](=O)[O-])c1	23µM*	.	-62*	.	23µM*	.
CN1CCN(C(c2ccccc2)c2nnnn2C(C)(C)C)CC1 (stereo unspecified)	-9%	.	43	.	-15%	.
S=C(NNc1ccnc2cc(Cl)ccc12)Nc1ccccc1Cl	2.6µM*	?	-91*	-1%	4.1µM*	?
COc1ccc(NS(=O)(=O)c2ccc(OC)c(N(C)S(=O)(=O)c3ccc(Cl)cc3)c2)cc1	6.5µM*	11µM*	-83*	?	10µM*	-26%
CCc1c(C)nc2ncnn2c1N1CCC(C(=O)NCc2cccc(OC)c2)CC1	?	-15%	-17	22%	?	?
C=CCN(CC=C)C(=O)Nc1ccc2nc(C)sc2c1	21µM*	-9%	15	18%	-25%	17%
Cc1ccc(N2CCN(C(=O)C3CCN(c4ncnc5c4nc4n5CCCCC4)CC3)CC2)c(C)c1	?	.	.	.	21µM*	.
COC(=O)C1=C(C)N(Cc2ccccc2)C(=NCc2cc(OC)c(OC)c(OC)c2)N[C@H]1CCc1ccccc1	16µM*	-4%	-58*	-18%	21µM*	?
C/C(=N/NC(=O)c1cc2ccccc2cc1O)c1ccco1	13µM*	?	0	?	26µM*	?
Cc1cc(OCC(=O)Nc2ccccc2N2CCOCC2)c(C(C)C)cc1Cl	15µM*	.	-12	.	16µM*	-14%
SMILES	DT40 TDP1 no CPT	VP16 counter	IL-1B inflam inh	RORg inh	DT40 TDP1 CPT	ELG1 repair inh
CCOC(=O)Cc1csc(NC(=S)NC(=O)c2cccc([N+](=O)[O-])c2)n1	?	?	6	11µM*	-19%	8%
O=C(Nc1ccc(Oc2ccccc2)nc1)[C@H]1O[C@@H](n2ccc(=O)[nH]c2=O)[C@H](O)[C@@H]1O	-6%	.	0	.	-12%	.
COc1ccc(-c2cn(-c3ccc(C)cc3C)c(=S)[nH]2)cc1OC	21µM*	?	17	?	?	?
CCOc1ccc(OCCCC(=O)ON=C(N)c2ccccc2C)cc1	-18%	.	-2	.	-4%	?
CC1CCCC(C)N1S(=O)(=O)c1ccc(Cl)cc1 (stereo unspecified)	?	1%	-3	-33%	-23%	0%
Cc1ccc(C(=O)NC(=S)NNC(=O)c2cccc([N+](=O)[O-])c2)cc1	?	7.1µM*	34	4.5µM*	?	-11%
Cc1nn(-c2ccccc2)c(NC(=O)NS(=O)(=O)c2ccc(Cl)cc2)c1C#N	.	-7%	.	0%	.	.
NC(=S)N/N=C1\c2ccccc2-c2c(C(=O)O)cccc21	-9%	0%	5	2%	-8%	-5%
Cc1ccc2nc(-c3ccc(-c4ccccn4)s3)cn2c1	?	0.89µM*	-19	0.18µM*	-27%	?
CC(=O)Nc1cc(-c2ccc(C(=O)N3CCOCC3)cc2)cn2c(-c3cccc(C(F)(F)F)c3)cnc12	15µM*	.	0	.	?	.

Source: PubChem BioAssay
